Assay [1] in a line: TOX21_p53_BLA_p2_viability: Viability Assessment in the Tox21 HCT-116 p53 Agonism Beta-lactamase Assay, Phase 2 (AID 2283591).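 Also: compound exposure lasted 16 h at 37 °C; actives lower the ATP signal meaning cytotoxicity.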 The method, boiled down:
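HCT116 p53-bla cells, 4000/well, dosed after 5 h plating (217-fold dilution of DMSO stocks) and incubated 16 h at 37C. Viability taken as cellular ATP by CellTiter-Glo luminescence after 30 min RT; signal loss marks cytotoxicity.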

Assay [2] concerns the target Cellular tumor antigen p53 (Homo sapiens) (UniProt P04637). As to the kind of experiment: TOX21_p53_BLA_p2_ratio: Tox21 HCT-116 p53 Agonism Beta-lactamase Assay, Ratio, Phase 2 (AID 2283592). The method, boiled down:
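In this cell-based reporter format, HCT116 cells were dosed with chemicals delivered from DMSO by 217-fold dilution and incubated 16 h at 37C. Emission at 460 and 530 nm after 2 h CCF4-AM loading provided the ratio, fitted upward versus DMSO.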

Assay [3] in a line: TOX21_p53_BLA_p3_viability: Viability Assessment in the Tox21 HCT-116 p53 Agonism Beta-lactamase Assay, Phase 3 (AID 2283593).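 Also: cells exposed to compound for 16 h before reading.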 The method, boiled down:
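HCT116 cells, 4000/well, dosed 5 h after plating by pin transfer (217-fold dilution from DMSO stock) and incubated 16 h at 37C, 5% CO2. Viability read as ATP luminescence with CellTiter-Glo after 30 min at room temperature.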

In assay [4] the target is Cellular tumor antigen p53 (Homo sapiens) (UniProt P04637). As to the kind of experiment: TOX21_p53_BLA_p3_ratio: Tox21 HCT-116 p53 Agonism Beta-lactamase Assay, Ratio, Phase 3 (AID 2283596). The method, boiled down: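 HCT116 p53-bla cells (4000/well) given compound in DMSO (217-fold dilution) after 5 h, incubated 16 h at 37C. CCF4-AM substrate 2 h at room temperature; 460/530 nm emission ratio, gain fitted against DMSO.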
Cellular tumor antigen p53 (Homo sapiens), sequence (P04637 whole entry, looked up): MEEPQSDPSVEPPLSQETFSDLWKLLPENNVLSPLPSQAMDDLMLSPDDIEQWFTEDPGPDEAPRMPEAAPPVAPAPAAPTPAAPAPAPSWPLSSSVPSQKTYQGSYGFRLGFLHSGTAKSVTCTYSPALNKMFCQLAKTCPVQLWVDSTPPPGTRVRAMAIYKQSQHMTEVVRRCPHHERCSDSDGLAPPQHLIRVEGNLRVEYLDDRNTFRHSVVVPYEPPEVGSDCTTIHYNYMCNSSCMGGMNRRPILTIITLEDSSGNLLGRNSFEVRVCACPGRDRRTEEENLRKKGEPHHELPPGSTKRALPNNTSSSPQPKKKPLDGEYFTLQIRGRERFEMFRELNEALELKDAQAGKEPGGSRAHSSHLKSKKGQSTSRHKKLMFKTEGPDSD

A short description of assay [5]: TOX21_p53_BLA_p4_viability: Viability Assessment in the Tox21 HCT-116 p53 Agonism Beta-lactamase Assay, Phase 4 (AID 2283597).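 Also: hits lower the luminescence signal meaning cytotoxicity.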 The method, boiled down:
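We seeded HCT116 p53 reporter cells at 4000/well and waited 5 h. We then added compounds in DMSO at a 217-fold dilution and incubated for 16 h. Viability was read as CellTiter-Glo luminescence after 30 min at RT.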

Assay [6] deals with Cellular tumor antigen p53 (Homo sapiens) (UniProt P04637). As to the kind of experiment: TOX21_p53_BLA_p5_ratio: Tox21 HCT-116 p53 Agonism Beta-lactamase Assay, Ratio, Phase 5 (AID 2283599). In a few lines:
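HCT-116 p53-bla cells (4000/well) plated 5 h, dosed with compound (217-fold DMSO dilution) for 16 h at 37 C; CCF4-AM substrate 2 h at room temperature. Activity is the 460/530 nm emission ratio (405 nm excitation), fitted in gain-of-signal direction versus DMSO.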

For assay [7] the target is unchanged. Put plainly: TOX21_p53_BLA_p4_ratio: Tox21 HCT-116 p53 Agonism Beta-lactamase Assay, Ratio, Phase 4 (AID 2283601). In a few lines:
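HCT-116 p53 beta-lactamase reporter cells (4000/well) preincubated 5 h, then compound (217-fold dilution of DMSO stock) for 16 h at 37C. CCF4-AM substrate added 2 h at room temperature; 460/530 nm emission ratio fitted upward versus DMSO.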

The nature of assay [8]: TOX21_p53_BLA_p5_viability: Viability Assessment in the Tox21 HCT-116 p53 Agonism Beta-lactamase Assay, Phase 5 (AID 2283600). In a few lines:
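Compounds, pinned from DMSO at 217-fold dilution, were left on the cells for 16 h. The viability endpoint was ATP content measured by CellTiter-Glo luminescence, where falling signal reflects cytotoxicity.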

Records with an inconclusive call do not appear. Calls of active or inactive are those of the source. The calls were made as follows: active = hit-call score of the fitted dose curve at least 0.9, where 1 is the maximum; inconclusive = response in the unintended direction; inactive = score below 0.9.

For the compound `COc1ccc(N)c(OC)c1`, the call in assay [1], in assay [2], in assay [3], in assay [4], in assay [5] and in assay [6] was inactive. For the same compound, the result in assay [7] was inactive.

With `CCCCCCCCCCCCI`, the compound was called inactive in assay [1], in assay [2], in assay [3], in assay [4], in assay [5] and in assay [8].

As for `C[C@H](CN1CCCC1)C(=O)c1ccc(C(F)(F)F)cc1`, the compound was called inactive in assay [1], in assay [2], in assay [3], in assay [4], in assay [5] and in assay [8].

As to `C[Si](NC1CCCCC1)(NC1CCCCC1)NC1CCCCC1`, the result in assay [1], in assay [2], in assay [3], in assay [4], in assay [8] and in assay [7] was inactive. Moreover, the AC50 in assay [5] is 88.8 µM (active).

Regarding `CO[C@H]1/C=C/O[C@@]2(C)Oc3c(C)c(O)c4c(O)c(c5c(c4c3C2=O)=NC2(CCN(CC(C)C)CC2)N=5)NC(=O)/C(C)=C\C=C\[C@H](C)[C@H](O)[C@@H](C)[C@@H](O)[C@@H](C)[C@H](OC(C)=O)[C@@H]1C`, the compound was classed as inactive in assay [1], in assay [2], in assay [3], in assay [4], in assay [5] and in assay [8]. Moreover, the outcome in assay [7] was inactive.

The term AC50 denotes the midpoint of the concentration-response curve, whichever way the signal moves.

These data come from PubChem BioAssay (EPA / NIEHS).
